A short description of assay [1]: binders of probe aFSTL3 on microarray, primary screen, stem cell growth factor project, biochemical, small-molecule microarray, fluorescence 635/667 (AID 1064).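 Further: measures binding of the biotinylated anti-FSTL3 antibody to printed compounds.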 The following applies: higher = more signal.
Assay [2] is described as follows: binders from COS7 lysate, DM2A8 probe, primary screen, torsin A project, cell lysate, small-molecule microarray, fluorescence 635/667 (AID 1065). The following applies: higher = more signal, COS7 lysate expressing mutant human TOR1A.
Assay [3] can be described thus: binders of probe aFGF2 on microarray, primary screen, stem cell growth factor project, biochemical, small-molecule microarray, fluorescence 635/667 (AID 1067).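 Further: measures binding of biotinylated aFGF2 protein to printed compounds on slides; z-score merges feature fluorescence and signal-to-noise across triplicate slides.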 The following applies: higher = more signal.
Assay [4] can be described thus: binders of probe aFGF10 on microarray, primary screen, stem cell growth factor project, biochemical, small-molecule microarray, fluorescence 635/667 (AID 1071).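 Further: score merges 667 nm spot intensity and signal to noise from triplicate slides.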 The following applies: higher = more signal.
In assay [5] the target is Neurogenic locus notch homolog protein 2 (Homo sapiens) (UniProt Q04721). The assay can be described thus: Notch2 binders on small-molecule microarrays, primary screen, biochemical, small-molecule microarray, 635 nm fluorescence, stem cell growth factors (AID 1073). The following applies: Notch2 binding, higher = more signal.
For assay [6], the target named is Pro-neuregulin-1, membrane-bound isoform (Homo sapiens) (UniProt Q02297). The assay can be described thus: NRG1 binders on small-molecule microarrays, primary screen, psychiatric disease protein project, biochemical, small-molecule microarray, fluorescence 635/667 (AID 1075).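 Further: score combines 667 nm spot fluorescence with signal to noise.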 The following applies: NRG1 binding, 635 nm fluorescence, higher = more signal.
For assay [7], the system named is Neuregulin-1 EGF-like domain. The assay can be described thus: binders of neuregulin-1 EGF-like domain, primary screen, biochemical, small-molecule microarray, 635 nm fluorescence (AID 1081).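 Further: binding of the protein to compounds printed on small-molecule microarray slides.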 The following applies: small-molecule microarray binding, higher = more signal.
A short description of assay [8]: FRG1 promoter luciferase signal modulators, primary screen, FRG1 inhibition for FSHD, cell-based, C2C12 myotubes, firefly/Renilla luciferase, luminescence (AID 1084). The following applies: higher = more signal, called active from +8 up or from −8 down.
Assay [9] can be described thus: binders of probe aFST on microarray, primary screen, stem cell growth factor project, biochemical, small-molecule microarray, fluorescence 635/667 (AID 1086).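 Further: score merges 667 nm fluorescence with signal-to-noise of each printed compound spot.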 The following applies: higher = more signal.
A short description of assay [10]: binders of probe aHhip on microarray, primary screen, stem cell growth factor project, biochemical, small-molecule microarray, fluorescence 635/667 (AID 1087).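 Further: score merges spot fluorescence at 667nm with spot signal to noise ratio.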 The following applies: higher = more signal.
Assay [11] relates to PRMT1 (protein arginine N-methyltransferase 1). The assay can be described thus: PRMT1 binders on small-molecule microarrays, primary screen, biochemical, small-molecule microarray, 635 nm fluorescence (AID 1088).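 Further: binding of Prmt1 protein to compounds spotted on small-molecule microarray slides.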 The following applies: small-molecule microarray binding, higher = more signal.
Assay [12] can be described thus: yeast growth modulation, basal conditions, primary screen, YJM789 clinical isolate, OD600, 24 h (AID 1089).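 Further: growth of clinical yeast isolate S. cerevisiae YJM 789 seeded 1000 cells per well; test concentration not given here.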 The following applies: S. cerevisiae YJM789 growth, higher = more signal, called active from +8 up or from −8 down.
The nature of assay [13]: fission yeast growth modulation, primary screen, strain 972, OD600, 24 h, no modulator (AID 1090).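 Further: basal condition with compound alone and no growth modifier present; test concentration not given here.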 The following applies: S. pombe 972 growth, higher = more signal, called active from +8 up or from −8 down.
Assay [14] is described as follows: S. cerevisiae growth modulation with rapamycin, primary screen, strain BY4716, OD600, 96 h (AID 1091). Further: test concentration not given here. The following applies: higher = more signal, called active from +8 up or from −8 down.
In assay [15] the target is Torsin-1A-interacting protein 2 (Homo sapiens) (UniProt Q8NFQ8). The assay can be described thus: LULL1 binders on small-molecule microarray, primary screen, cell lysate, human LULL1 lysate, 635/667 nm fluorescence (AID 1092).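 Further: score merges per-feature 667 nm fluorescence with signal-to-noise.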 The following applies: hLULL1 lysate binding, 635 nm fluorescence, higher = more signal.
A short description of assay [16]: E. coli growth modulation, two-sided OD650, primary screen, E. coli filamentation project, strain DRC41, 24 h (AID 1093).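 Further: MC1000 strain lacking acrAB efflux and sulA so SOS filamentation is blocked; test concentration not given here.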 The following applies: OD650, 24 h, higher = more signal, called active from +8 up or from −8 down.
The nature of assay [17]: small-molecule microarray binders of probe aLefty2, primary screen, biochemical, biotinylated probe, 635/667 nm fluorescence (AID 1094).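 Further: score merges spot fluorescence near 667 nm with spot signal-to-noise ratio.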 The following applies: higher = more signal.
In assay [18] the test system is Noggin (protein binding on small-molecule microarray). The assay is described as follows: Noggin binders on small-molecule microarray, primary screen, biochemical, 635/667 nm fluorescence (AID 1095).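 Further: score merges 667 nm feature fluorescence with signal to noise over triplicate slides.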 The following applies: 635 nm fluorescence, higher = more signal.
Assay [19] deals with Neurogenic locus notch homolog protein 3 (Homo sapiens) (UniProt Q9UM47). The assay can be described thus: NOTCH3 binders on small-molecule microarray, primary screen, biochemical, 635/667 nm fluorescence (AID 1096). The following applies: NOTCH3 binding, 635 nm fluorescence, higher = more signal.
A short description of assay [20]: small-molecule microarray binders of probe aEGFR, primary screen, biochemical, biotinylated probe, 635/667 nm fluorescence (AID 1097).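 Further: probe is a biotinylated anti-EGFR antibody binding compounds printed on slides; score combines fluorescence near 667 nm and signal to noise of each spot.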 The following applies: higher = more signal.

Consider five compounds from PubChem BioAssay.

Each structure is given as a SMILES string. The source made the active and inactive calls.

Chain of Neurogenic locus notch homolog protein 3 (Homo sapiens) (Q9UM47 whole entry, looked up): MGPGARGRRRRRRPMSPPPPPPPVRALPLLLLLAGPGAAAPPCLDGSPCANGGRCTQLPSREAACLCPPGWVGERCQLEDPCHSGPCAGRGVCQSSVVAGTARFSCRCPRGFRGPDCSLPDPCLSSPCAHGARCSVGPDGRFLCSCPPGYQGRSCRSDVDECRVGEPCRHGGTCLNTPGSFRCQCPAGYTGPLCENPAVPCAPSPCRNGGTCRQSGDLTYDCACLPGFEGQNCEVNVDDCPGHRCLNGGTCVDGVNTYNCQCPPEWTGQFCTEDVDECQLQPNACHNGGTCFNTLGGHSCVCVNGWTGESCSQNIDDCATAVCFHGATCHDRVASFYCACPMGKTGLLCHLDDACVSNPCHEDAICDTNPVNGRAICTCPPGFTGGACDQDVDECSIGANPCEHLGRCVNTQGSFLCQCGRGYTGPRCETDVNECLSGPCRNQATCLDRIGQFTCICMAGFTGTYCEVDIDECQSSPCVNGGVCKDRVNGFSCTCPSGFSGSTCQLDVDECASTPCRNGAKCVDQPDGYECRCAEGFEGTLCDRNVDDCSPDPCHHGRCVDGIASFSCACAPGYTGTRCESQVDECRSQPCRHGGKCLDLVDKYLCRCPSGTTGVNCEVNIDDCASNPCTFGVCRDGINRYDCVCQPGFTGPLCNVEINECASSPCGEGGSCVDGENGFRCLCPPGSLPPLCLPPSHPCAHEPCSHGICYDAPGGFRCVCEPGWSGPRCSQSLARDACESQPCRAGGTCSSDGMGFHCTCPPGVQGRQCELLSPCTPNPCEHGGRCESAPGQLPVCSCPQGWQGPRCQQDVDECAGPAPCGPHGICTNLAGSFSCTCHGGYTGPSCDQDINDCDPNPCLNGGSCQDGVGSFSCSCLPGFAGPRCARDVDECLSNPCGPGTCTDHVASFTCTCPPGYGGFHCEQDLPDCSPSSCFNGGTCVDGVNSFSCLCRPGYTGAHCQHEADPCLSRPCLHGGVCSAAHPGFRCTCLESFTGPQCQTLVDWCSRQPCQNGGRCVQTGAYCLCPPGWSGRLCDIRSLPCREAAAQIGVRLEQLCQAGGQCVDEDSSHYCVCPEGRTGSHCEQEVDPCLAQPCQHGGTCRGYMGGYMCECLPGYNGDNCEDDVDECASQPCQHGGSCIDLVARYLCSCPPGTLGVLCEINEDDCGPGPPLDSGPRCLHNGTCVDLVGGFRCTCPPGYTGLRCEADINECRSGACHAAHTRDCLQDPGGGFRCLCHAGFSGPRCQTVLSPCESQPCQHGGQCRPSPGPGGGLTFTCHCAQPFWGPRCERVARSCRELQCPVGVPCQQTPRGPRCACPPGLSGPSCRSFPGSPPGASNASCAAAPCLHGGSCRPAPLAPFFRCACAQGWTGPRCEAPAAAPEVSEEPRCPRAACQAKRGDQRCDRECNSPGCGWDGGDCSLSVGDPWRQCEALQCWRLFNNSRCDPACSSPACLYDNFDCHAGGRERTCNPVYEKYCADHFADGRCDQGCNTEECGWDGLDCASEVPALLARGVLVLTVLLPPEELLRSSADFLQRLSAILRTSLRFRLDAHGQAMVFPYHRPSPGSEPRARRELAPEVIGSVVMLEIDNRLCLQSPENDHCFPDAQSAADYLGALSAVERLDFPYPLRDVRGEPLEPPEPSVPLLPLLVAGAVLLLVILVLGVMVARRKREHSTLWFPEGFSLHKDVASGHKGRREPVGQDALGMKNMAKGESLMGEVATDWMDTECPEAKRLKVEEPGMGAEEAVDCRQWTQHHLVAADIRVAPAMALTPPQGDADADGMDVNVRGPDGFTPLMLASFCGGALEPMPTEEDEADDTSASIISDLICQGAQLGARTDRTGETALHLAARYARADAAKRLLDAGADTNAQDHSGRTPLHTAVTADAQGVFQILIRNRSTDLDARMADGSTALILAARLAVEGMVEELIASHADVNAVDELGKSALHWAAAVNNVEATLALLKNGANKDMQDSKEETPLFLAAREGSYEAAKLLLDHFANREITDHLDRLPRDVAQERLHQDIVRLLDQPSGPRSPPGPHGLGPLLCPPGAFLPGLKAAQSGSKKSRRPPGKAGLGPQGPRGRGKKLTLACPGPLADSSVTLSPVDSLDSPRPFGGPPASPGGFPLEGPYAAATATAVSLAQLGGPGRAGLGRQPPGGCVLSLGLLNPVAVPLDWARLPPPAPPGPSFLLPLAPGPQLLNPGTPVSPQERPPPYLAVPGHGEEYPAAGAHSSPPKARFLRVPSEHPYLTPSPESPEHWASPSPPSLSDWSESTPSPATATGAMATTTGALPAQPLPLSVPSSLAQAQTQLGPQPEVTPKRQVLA
Chain of Neurogenic locus notch homolog protein 2 (Homo sapiens) (Q04721 whole entry, looked up, canonical isoform): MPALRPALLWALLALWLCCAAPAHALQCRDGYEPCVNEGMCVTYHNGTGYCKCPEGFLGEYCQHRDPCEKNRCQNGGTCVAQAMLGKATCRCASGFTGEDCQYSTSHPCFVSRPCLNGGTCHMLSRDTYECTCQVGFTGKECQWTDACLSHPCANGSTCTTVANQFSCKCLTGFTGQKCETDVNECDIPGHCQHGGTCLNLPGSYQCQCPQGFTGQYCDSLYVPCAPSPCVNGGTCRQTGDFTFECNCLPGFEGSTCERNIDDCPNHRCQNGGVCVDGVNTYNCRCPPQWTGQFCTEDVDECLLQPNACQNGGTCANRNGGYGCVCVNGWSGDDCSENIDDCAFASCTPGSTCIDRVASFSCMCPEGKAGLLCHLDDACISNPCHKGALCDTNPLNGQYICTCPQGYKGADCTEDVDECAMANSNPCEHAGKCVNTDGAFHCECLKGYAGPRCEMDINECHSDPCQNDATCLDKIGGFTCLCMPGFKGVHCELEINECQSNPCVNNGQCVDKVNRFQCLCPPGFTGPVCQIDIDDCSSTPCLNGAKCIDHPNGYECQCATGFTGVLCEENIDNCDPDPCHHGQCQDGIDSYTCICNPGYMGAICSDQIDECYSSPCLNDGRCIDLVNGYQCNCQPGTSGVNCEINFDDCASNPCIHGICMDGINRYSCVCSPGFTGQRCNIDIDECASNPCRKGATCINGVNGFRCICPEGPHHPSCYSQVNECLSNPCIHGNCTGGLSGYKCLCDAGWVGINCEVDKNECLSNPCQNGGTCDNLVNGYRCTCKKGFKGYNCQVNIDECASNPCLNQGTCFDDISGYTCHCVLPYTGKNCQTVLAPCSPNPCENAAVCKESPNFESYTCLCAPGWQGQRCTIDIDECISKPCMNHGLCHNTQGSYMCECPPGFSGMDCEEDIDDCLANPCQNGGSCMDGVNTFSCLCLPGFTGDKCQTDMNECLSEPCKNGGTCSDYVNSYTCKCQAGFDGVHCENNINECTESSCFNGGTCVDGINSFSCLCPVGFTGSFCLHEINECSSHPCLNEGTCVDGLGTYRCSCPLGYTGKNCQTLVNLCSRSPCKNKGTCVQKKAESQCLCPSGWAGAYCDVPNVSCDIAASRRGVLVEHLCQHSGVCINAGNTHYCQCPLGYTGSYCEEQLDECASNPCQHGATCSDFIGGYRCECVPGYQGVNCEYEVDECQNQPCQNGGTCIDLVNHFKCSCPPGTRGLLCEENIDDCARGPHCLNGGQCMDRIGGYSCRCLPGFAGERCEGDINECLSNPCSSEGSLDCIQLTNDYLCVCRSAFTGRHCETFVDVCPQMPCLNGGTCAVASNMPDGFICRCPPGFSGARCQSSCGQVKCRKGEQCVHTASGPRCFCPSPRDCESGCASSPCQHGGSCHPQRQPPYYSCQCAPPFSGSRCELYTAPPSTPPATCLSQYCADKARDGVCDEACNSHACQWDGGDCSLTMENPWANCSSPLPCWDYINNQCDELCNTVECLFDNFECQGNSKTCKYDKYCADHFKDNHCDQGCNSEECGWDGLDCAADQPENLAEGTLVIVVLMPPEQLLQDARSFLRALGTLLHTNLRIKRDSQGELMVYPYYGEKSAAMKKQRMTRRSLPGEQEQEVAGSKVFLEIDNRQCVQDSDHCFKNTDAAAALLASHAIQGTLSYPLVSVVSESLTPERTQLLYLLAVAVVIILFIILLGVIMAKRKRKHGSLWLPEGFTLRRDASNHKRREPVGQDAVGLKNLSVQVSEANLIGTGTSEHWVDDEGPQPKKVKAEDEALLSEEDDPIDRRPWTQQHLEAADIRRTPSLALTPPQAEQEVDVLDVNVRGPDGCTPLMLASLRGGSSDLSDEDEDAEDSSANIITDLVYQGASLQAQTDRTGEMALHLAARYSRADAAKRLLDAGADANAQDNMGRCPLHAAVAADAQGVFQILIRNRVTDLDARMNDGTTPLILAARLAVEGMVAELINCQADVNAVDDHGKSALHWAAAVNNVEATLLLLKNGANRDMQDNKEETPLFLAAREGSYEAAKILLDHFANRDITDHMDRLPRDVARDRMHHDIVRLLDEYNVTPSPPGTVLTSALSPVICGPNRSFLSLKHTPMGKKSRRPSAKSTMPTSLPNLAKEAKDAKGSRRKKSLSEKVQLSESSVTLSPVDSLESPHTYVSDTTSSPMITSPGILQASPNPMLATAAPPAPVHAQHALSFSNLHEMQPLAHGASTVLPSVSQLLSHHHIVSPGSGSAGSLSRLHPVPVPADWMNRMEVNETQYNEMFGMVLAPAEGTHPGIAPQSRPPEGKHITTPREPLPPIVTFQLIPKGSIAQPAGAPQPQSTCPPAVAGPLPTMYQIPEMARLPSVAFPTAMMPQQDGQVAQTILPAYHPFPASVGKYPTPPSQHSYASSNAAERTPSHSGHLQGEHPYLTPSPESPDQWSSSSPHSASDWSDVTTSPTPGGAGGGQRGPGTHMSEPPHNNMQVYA

With `C=C(/C(=C/C[C@@H](OC(=O)c1ccncc1)c1ccccc1OCCO)c1cnc2ccccc2c1)C(C)C`, the composite z-score was -0.108 in assay [1]; 0.707 in assay [2]; 0.0401 in assay [3]; 1.14 in assay [4]; 1.5 in assay [5]; 1.23 in assay [6]. In addition, the composite z-score was 1.2 in assay [7]; -0.177 in assay [9]; 0.144 in [10]; 1.54 in assay [11]; 2.72 in assay [15]; 0.0113 in [17]. Also, the composite z-score in assay [18] is 1.91; in [19], 1.07; in assay [20], 0.0381. For the same compound, the z-score in [8] was -3.75 (inactive); in [12] it was -24.2 (active); in [13], -20.3 (active); in [14], -4.07 (inactive); in [16] it was -0.0023 (inactive).
Regarding `CCCNC(=O)[C@@H]1c2ccccc2C(=O)N(CC23CC4CC(CC(C4)C2)C3)[C@H]1c1ccc(CO)cc1`, the composite z-score in [1] is -0.371; in [2], -0.101; in [3], -0.0588; in assay [4] it was 0.618; in [5], 1.56; in assay [6], 1.3. In addition, the composite z-score in [7] was 1.26; in assay [9], 1.3; in assay [10] it was 0.0373; in assay [11] it was 1.44; in [15] it was 2.79; in [17], 0.267. Further, the composite z-score in [18] is 0.406; in [19], 1.1; in [20], 0.167. Also, the z-score is -2.41 (inactive) in assay [8]; -0.449 (inactive) in assay [12]; -1.63 (inactive) in [13]; 0.835 (inactive) in [14]; -0.693 (inactive) in assay [16].
Turning to `CC(C)(C)OC(=O)CC[C@]1(C(=O)N2CCCCC2)N=C(c2ccc(OCCCO)cc2)O[C@H]1c1ccccc1CN=[N+]=[N-]`, the composite z-score was -0.193 in assay [1]; 1.29 in assay [2]; 0.347 in assay [3]; 1.14 in assay [4]; 1.65 in assay [5]; 1.89 in assay [6]. The composite z-score in assay [7] was 1.38; in [9], 0.821; in assay [10], -0.574; in assay [11], 1.54; in assay [15], 3.67; in assay [17], 0.694. Also, the composite z-score is 0.743 in assay [18], 1.05 in assay [19] and 0.314 in assay [20]. Moreover, the z-score in assay [8] was -2.88 (inactive); in assay [12], -4.42 (inactive); in assay [13] it was -0.736 (inactive); in [14], -0.279 (inactive); in assay [16] it was 2.1 (inactive).
On to `C[N+](C)(C)CCCC[C@@H]1NC(=O)[C@@H]2C[C@H](C(=O)O)[C@H](c3cccc(OCCO)c3)N2C1=O`, for which the composite z-score in assay [1] was 0.846; in assay [2] it was 0.0439; in assay [3], -0.179; in assay [4], -0.372; in assay [5] it was -0.821; in [6], -0.0567. Besides, the composite z-score was 1.1 in assay [7]; -0.184 in assay [9]; -0.245 in assay [10]; 0.583 in [11]; 0.423 in assay [15]; -0.175 in [17]. Also, the values for the composite z-score in assay [18], in assay [19] and in assay [20] were 0.601, -0.78 and -0.175, respectively. The z-score in assay [8] is -0.112 (inactive); in assay [12] it was 0.852 (inactive); in assay [13], -1.13 (inactive); in assay [14], 0.167 (inactive); in assay [16] it was 0.817 (inactive).
As to `COC(=O)[C@@]1(Cc2ccc(OC)cc2)[C@H]2c3cc(C(=O)N(C)C)n(Cc4cc(F)c(F)c(F)c4)c3C[C@H]2CN1C(=O)c1ccccc1`, the composite z-score in assay [1] is 0.831; in assay [2], -0.136; in assay [3], 0.329; in [4] it was 0.594; in assay [5], 1.74; in assay [6], 1.81. Further, the composite z-score was 1.08 in assay [7]; 1.24 in assay [9]; 0.987 in assay [10]; 0.456 in assay [11]; 3.44 in assay [15]; 0.625 in assay [17]. Moreover, the composite z-score is -0.217 in [18], 1.04 in [19] and 0.58 in assay [20]. Further, the z-score in assay [8] was 2.19 (inactive); in assay [12] it was 0.725 (inactive); in assay [13] it was 0.129 (inactive); in assay [14], 4.07 (inactive); in [16], -0.909 (inactive).
